# This is part of a sample that, as a whole, favours compounds with a hit. Of some 79,000 tested, about 15% had one in any assay. Values without a mark were called inactive. Calls of active or inactive are those of the source. Rule as the data show it: active = growth inhibition above about 70%; inactive = the rest.
# Experiments:
# [1] = NCI Yeast Anticancer Drug Screen. Data for the rad52 strain (AID 147);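 also: 0% = growth of vehicle-treated control cultures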; details: S. cerevisiae rad52 mutant growth inhibition, hits give high values
# In short: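 Compounds are applied to a genetically defined yeast strain lacking normal DNA damage repair, and inhibition of growth is expressed relative to cultures given vehicle only.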
# [2] = NCI Yeast Anticancer Drug Screen. Data for the wt1 strain (AID 149);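 also: 0% = growth of vehicle-treated wt1 cultures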; details: S. cerevisiae wt1 strain (SPY 50644) growth inhibition, hits give high values
# In short: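 Growth inhibition read against vehicle controls after compound exposure of the wt1 yeast strain.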
# [3] = NCI Yeast Anticancer Drug Screen. Data for the rad50EPP+ strain (AID 151);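 also: 0% = growth of vehicle-treated control cultures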; details: S. cerevisiae rad50 mutant strain, hits give high values
# In short: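 Compounds were applied to the rad50EPP+ yeast strain, which bears a defined DNA repair alteration, and growth inhibition was determined relative to vehicle-treated cultures.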
# [4] = NCI Yeast Anticancer Drug Screen. Data for the mgt1 strain (AID 153); details: S. cerevisiae mgt1 mutant growth inhibition, hits give high values
# In short: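 Strain: mgt1 yeast, one of a set carrying defined DNA damage repair or cell cycle control alterations. Compound-treated growth compared with vehicle.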
# [5] = NCI Yeast Anticancer Drug Screen. Data for the rad50 strain (AID 155);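 also: 0% = growth of vehicle-only cultures of the same strain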; details: S. cerevisiae rad50 strain growth inhibition, hits give high values
# In short: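 Readout: growth inhibition relative to vehicle-treated cultures. Compound exposure was carried out in a genetically defined yeast strain deficient in DNA damage repair.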
# [6] = NCI Yeast Anticancer Drug Screen. Data for the mec2-1 strain (AID 157); details: S. cerevisiae mec2-1 strain, hits give high values
# In short: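 Strain: mec2-1 (DNA repair/cell cycle alteration). Compound exposure, then growth measured; inhibition expressed relative to vehicle.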
# [7] = NCI Yeast Anticancer Drug Screen. Data for the sgs1 mgt1 strain (AID 161);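 also: 0% = growth of cultures given vehicle only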; details: S. cerevisiae sgs1 mgt1 strain, hits give high values
# In short: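 Test agents were incubated with a DNA-repair-mutant yeast strain. Growth was then read and compared against vehicle-treated controls.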
# [8] = NCI Yeast Anticancer Drug Screen. Data for the CLN2oe strain (AID 163);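 also: 0% = growth of vehicle-only control cultures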; details: S. cerevisiae CLN2oe strain, hits give high values
# In short: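 Growth of a genetically modified yeast strain is measured after compound exposure and compared with cultures given vehicle alone.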
# [9] = NCI Yeast Anticancer Drug Screen. Data for the cln2 rad14 strain (AID 165);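 also: 0% = growth equal to vehicle treated cultures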; details: S. cerevisiae cln2 rad14 strain, hits give high values
# In short: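 Compounds are applied to the cln2 rad14 yeast strain, and growth is then compared with that of vehicle-treated cultures to give inhibition.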
# [10] = NCI Yeast Anticancer Drug Screen. Data for the bub3 strain (AID 167); details: S. cerevisiae bub3 mutant strain, hits give high values
# In short: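 Readout: yeast growth inhibition, expressed relative to vehicle-only wells. The test organism is a mutant strain from a panel with lesions in DNA repair or checkpoint genes.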
# [11] = NCI Yeast Anticancer Drug Screen. Data for the wt2 strain (AID 169);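 also: 0% = growth of vehicle-treated yeast cultures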; details: S. cerevisiae wt2 strain growth inhibition, hits give high values
# In short: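 This strain belongs to a panel of yeast strains with defined genetic alterations in DNA damage repair or cell cycle control. Compounds are applied, and growth inhibition is measured against vehicle-treated cultures.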
# [12] = NCI Yeast Anticancer Drug Screen. Data for the mlh1 strain (AID 171);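 also: 0% = growth of vehicle-treated control cultures of the same strain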; details: S. cerevisiae mlh1 strain growth inhibition, hits give high values
# In short: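 Growth of the mutant yeast strain after compound exposure, expressed as inhibition relative to vehicle-only controls.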
# [13] = NCI Yeast Anticancer Drug Screen. Data for the sgs1 strain (AID 173);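 also: 0% = growth of vehicle-only control cultures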; details: S. cerevisiae sgs1 mutant, hits give high values
# In short: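 Growth of a yeast strain bearing a defined genetic alteration is measured after compound treatment. Inhibition is expressed relative to vehicle-only controls.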
# [14] = NCI Yeast Anticancer Drug Screen. Data for the mlh1 rad18 strain (AID 175); details: S. cerevisiae mlh1 rad18 strain growth inhibition, hits give high values
# In short: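 Read-out is yeast growth inhibition, calculated against vehicle-only controls. The compound was applied to a strain engineered with DNA damage repair alterations.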
# [15] = NCI Yeast Anticancer Drug Screen. Data for the rad18 strain (AID 177); details: S. cerevisiae rad18 mutant growth inhibition, hits give high values
# In short: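 Growth of the mutant yeast strain after compound exposure, normalised to vehicle-only cultures.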
# [16] = at 5.0 µM (retest, dose inferred, filed as 0.5)
# [17] = at 50.0 µM (retest, dose inferred, filed as 5.0)
smiles,measurement,setting,value
Cn1c(N)nc(-c2ccc(Cl)cc2)c1SSc1c(-c2ccc(Cl)cc2)nc(N)n1C,growth inhibition,[1]; at 1.2 µM,-5%
same,growth inhibition,[1]; at 3.7 µM,-2%
same,growth inhibition,[1]; at 11.0 µM,33%
same,growth inhibition,[1]; at 33.0 µM,88% (active)
same,growth inhibition,[1]; at 100.0 µM,98% (active)
same,growth inhibition,[2]; at 1.2 µM,2%
same,growth inhibition,[2]; at 3.7 µM,4%
same,growth inhibition,[2]; at 11.0 µM,16%
same,growth inhibition,[2]; at 33.0 µM,44%
same,growth inhibition,[2]; at 100.0 µM,94% (active)
same,growth inhibition,[3]; at 1.2 µM,-6%
same,growth inhibition,[3]; at 3.7 µM,9%
same,growth inhibition,[3]; at 11.0 µM,53%
same,growth inhibition,[3]; at 33.0 µM,84% (active)
same,growth inhibition,[3]; at 100.0 µM,97% (active)
same,growth inhibition,[4]; at 1.2 µM,-2%
same,growth inhibition,[4]; at 3.7 µM,0%
same,growth inhibition,[4]; at 11.0 µM,13%
same,growth inhibition,[4]; at 33.0 µM,71% (active)
same,growth inhibition,[4]; at 100.0 µM,98% (active)
same,growth inhibition,[5]; at 1.2 µM,-9%
same,growth inhibition,[5]; at 3.7 µM,-17%
same,growth inhibition,[5]; [16],-13%
same,growth inhibition,[5]; at 11.0 µM,6%
same,growth inhibition,[5]; at 33.0 µM,73% (active)
same,growth inhibition,[5]; [17],15%
same,growth inhibition,[5]; at 50.0 µM,95.5% (active)
same,growth inhibition,[5]; at 100.0 µM,97% (active)
same,growth inhibition,[6]; at 1.2 µM,-1%
same,growth inhibition,[6]; at 3.7 µM,3%
same,growth inhibition,[6]; [16],-15%
same,growth inhibition,[6]; at 11.0 µM,30%
same,growth inhibition,[6]; at 33.0 µM,75% (active)
same,growth inhibition,[6]; [17],13%
same,growth inhibition,[6]; at 50.0 µM,93.1% (active)
same,growth inhibition,[6]; at 100.0 µM,97% (active)
same,growth inhibition,[7]; [16],-12%
same,growth inhibition,[7]; [17],6%
same,growth inhibition,[7]; at 50.0 µM,94.8% (active)
same,growth inhibition,[8]; at 1.2 µM,-8%
same,growth inhibition,[8]; at 3.7 µM,-2%
same,growth inhibition,[8]; at 11.0 µM,5%
same,growth inhibition,[8]; at 33.0 µM,63%
same,growth inhibition,[8]; at 100.0 µM,97% (active)
same,growth inhibition,[9]; [16],37%
same,growth inhibition,[9]; [17],-3%
same,growth inhibition,[9]; at 50.0 µM,92% (active)
same,growth inhibition,[10]; at 1.2 µM,-4%
same,growth inhibition,[10]; at 3.7 µM,-2%
same,growth inhibition,[10]; [16],-4%
same,growth inhibition,[10]; at 11.0 µM,21%
same,growth inhibition,[10]; at 33.0 µM,82% (active)
same,growth inhibition,[10]; [17],93% (active)
same,growth inhibition,[10]; at 50.0 µM,94.9% (active)
same,growth inhibition,[10]; at 100.0 µM,97% (active)
same,growth inhibition,[11]; at 1.2 µM,-1%
same,growth inhibition,[11]; at 3.7 µM,1%
same,growth inhibition,[11]; at 11.0 µM,20%
same,growth inhibition,[11]; at 33.0 µM,71% (active)
same,growth inhibition,[11]; at 100.0 µM,99% (active)
same,growth inhibition,[12]; at 1.2 µM,0%
same,growth inhibition,[12]; at 3.7 µM,3%
same,growth inhibition,[12]; at 11.0 µM,23%
same,growth inhibition,[12]; at 33.0 µM,82% (active)
same,growth inhibition,[12]; at 100.0 µM,98% (active)
same,growth inhibition,[13]; at 1.2 µM,0%
same,growth inhibition,[13]; at 3.7 µM,6%
same,growth inhibition,[13]; at 11.0 µM,28%
same,growth inhibition,[13]; at 33.0 µM,85% (active)
same,growth inhibition,[13]; at 100.0 µM,98% (active)
same,growth inhibition,[14]; [16],-5%
same,growth inhibition,[14]; [17],24%
same,growth inhibition,[14]; at 50.0 µM,97.8% (active)
same,growth inhibition,[15]; at 1.2 µM,-3%
same,growth inhibition,[15]; at 3.7 µM,-1%
same,growth inhibition,[15]; at 11.0 µM,34%
same,growth inhibition,[15]; at 33.0 µM,88% (active)
same,growth inhibition,[15]; at 100.0 µM,94% (active)

# — PubChem BioAssay (NCI)
